The list is not random: actives were taken first. Their share in the collection is about 3.6%.
mHTT CaM bind = mHTT-calmodulin interaction abrogation. 190,000 compounds, 3.6% hits. AlphaScreen His-mHTT/GST-CaM binding, luminescence. AID 1671202. inhibition, % at 15 µM. P42858
Target sequence (P42858 whole entry, looked up, change not shown): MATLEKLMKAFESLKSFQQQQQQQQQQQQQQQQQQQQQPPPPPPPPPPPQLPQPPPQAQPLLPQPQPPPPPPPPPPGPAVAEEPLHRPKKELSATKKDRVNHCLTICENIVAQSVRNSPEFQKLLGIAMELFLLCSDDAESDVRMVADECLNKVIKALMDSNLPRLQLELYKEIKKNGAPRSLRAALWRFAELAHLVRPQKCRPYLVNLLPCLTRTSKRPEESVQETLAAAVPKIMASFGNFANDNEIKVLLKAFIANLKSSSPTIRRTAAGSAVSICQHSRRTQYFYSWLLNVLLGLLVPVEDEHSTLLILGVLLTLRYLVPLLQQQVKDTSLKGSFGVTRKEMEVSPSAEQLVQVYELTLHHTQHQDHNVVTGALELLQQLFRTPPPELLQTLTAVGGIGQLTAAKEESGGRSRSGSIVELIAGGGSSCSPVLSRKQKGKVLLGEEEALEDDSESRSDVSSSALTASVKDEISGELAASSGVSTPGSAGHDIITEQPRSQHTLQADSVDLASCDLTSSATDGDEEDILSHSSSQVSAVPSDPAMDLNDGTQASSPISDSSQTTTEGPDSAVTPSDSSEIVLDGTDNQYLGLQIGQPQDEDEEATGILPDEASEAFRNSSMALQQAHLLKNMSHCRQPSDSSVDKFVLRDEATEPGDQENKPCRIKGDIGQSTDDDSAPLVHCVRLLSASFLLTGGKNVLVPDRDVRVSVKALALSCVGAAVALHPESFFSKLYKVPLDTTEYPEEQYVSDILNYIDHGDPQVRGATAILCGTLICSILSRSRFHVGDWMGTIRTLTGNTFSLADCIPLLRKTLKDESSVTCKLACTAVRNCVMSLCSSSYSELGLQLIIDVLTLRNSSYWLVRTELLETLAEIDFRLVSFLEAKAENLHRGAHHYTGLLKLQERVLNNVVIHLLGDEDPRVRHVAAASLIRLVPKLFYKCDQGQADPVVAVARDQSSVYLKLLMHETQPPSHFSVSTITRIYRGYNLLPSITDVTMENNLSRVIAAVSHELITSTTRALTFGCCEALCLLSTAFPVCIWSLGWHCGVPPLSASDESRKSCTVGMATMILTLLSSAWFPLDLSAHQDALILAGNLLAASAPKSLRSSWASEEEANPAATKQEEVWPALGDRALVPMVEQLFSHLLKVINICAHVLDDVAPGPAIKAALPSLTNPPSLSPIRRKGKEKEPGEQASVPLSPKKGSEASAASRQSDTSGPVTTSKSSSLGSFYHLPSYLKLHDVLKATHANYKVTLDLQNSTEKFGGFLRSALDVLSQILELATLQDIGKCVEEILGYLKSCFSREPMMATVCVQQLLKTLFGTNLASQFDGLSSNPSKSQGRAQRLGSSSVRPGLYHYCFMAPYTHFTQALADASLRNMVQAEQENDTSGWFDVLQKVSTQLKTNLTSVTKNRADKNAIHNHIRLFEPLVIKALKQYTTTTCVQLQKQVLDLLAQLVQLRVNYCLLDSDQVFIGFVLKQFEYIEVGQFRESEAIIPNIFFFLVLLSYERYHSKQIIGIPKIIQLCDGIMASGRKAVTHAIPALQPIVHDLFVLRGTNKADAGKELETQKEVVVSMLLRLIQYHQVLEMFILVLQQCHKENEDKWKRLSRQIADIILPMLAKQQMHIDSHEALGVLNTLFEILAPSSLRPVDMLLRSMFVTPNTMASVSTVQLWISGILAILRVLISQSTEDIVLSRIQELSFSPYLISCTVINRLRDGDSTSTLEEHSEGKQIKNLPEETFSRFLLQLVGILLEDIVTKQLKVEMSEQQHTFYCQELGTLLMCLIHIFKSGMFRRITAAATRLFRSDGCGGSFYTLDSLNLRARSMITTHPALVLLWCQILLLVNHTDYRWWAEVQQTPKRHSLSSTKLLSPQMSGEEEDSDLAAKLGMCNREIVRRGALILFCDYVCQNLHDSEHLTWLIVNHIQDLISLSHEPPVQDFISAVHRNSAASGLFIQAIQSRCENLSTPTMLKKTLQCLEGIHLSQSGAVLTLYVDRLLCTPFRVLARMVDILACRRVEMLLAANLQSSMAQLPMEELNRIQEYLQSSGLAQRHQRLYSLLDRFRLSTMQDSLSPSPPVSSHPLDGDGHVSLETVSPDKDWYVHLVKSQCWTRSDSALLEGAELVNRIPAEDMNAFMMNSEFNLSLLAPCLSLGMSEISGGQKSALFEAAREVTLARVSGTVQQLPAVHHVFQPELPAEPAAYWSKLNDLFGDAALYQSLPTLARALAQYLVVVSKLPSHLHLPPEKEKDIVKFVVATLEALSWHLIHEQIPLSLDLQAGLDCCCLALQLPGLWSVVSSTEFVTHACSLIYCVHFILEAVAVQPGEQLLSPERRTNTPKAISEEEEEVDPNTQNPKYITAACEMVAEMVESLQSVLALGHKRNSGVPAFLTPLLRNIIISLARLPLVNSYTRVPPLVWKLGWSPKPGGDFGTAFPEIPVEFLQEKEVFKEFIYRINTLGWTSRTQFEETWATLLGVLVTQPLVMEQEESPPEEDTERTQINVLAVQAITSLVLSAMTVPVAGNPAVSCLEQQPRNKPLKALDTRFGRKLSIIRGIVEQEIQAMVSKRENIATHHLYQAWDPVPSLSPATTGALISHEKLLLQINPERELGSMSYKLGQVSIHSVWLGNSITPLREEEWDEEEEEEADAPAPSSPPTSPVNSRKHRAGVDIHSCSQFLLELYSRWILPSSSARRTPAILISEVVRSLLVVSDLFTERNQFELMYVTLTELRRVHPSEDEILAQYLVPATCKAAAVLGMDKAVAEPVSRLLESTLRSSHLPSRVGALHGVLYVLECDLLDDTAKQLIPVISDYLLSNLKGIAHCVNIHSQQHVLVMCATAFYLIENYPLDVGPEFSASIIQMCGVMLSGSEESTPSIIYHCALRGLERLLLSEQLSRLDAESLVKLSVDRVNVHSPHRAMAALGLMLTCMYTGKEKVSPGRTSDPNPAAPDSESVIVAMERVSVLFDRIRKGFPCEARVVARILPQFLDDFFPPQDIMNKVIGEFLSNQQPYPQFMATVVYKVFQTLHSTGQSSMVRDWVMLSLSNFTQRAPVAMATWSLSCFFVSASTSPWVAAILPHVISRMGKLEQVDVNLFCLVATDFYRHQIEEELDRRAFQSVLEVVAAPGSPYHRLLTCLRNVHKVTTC
Pf apPOL inh = Pf-apPOL DNA polymerase inhibition. Recombinant Pf-apPOL, molecular beacon fluorescence, 1.5 h. 210,000 compounds, 0.25% hits. inhibition, % at 10 µM
Numbers stand for hits; 0 = inactive; - = no result given. Cut-off read from the data, not from the text of the source: active = inhibition above about 50%; inactive = the rest.

SMILES | mHTT CaM bind | Pf apPOL inh
Cc1cccc(N2CCN(C(=O)c3noc4c3CCCC4)CC2)c1C | 0 | 0
O=C(NCc1cc(F)cc(F)c1)C1CCN(c2cncnc2N2CCCCC2)CC1 | 0 | 0
COc1ccc(CNC(=O)[C@@H]2CC=C[C@@H]3CCN(Cc4ccccc4)C(=O)[C@@H]32)cc1 | 0 | 0
O=C1OC(c2cccc(F)c2)=N/C1=C\c1ccccc1F | 0 | 0
CCCS(=O)(=O)NCCc1csc(-c2ccc(OC)c(OC)c2)n1 | 0 | 0
CCN(CC)CCNC(=O)CN1C(=O)/C(=C/c2ccc(C(F)(F)F)cc2)Sc2ccccc21 | 100 | 0
Cc1ccc(N2C(=O)CSC2c2ccc([N+](=O)[O-])cc2)cc1 (stereo not drawn) | 0 | 0
Cc1nn2c(CNC(=O)c3ccccc3C(F)(F)F)c(C)nc2s1 | 0 | 0
Cc1ccc(C)c(NC(=O)CN2CCC(c3nc(-c4ccccc4)no3)CC2)c1 | 0 | 0
O=C1C(=Cc2ccccc2Br)Oc2c1ccc(O)c2CN1CCOCC1 | 0 | 0
O=C1NC(=O)c2cc(N3Cc4ccccc4C3)ccc21 | 79 | 0
O=C(NC(Nc1ccccc1)C(Cl)(Cl)Cl)c1ccc(Br)cc1 (stereo not drawn) | 57 | 0
O=C(Nc1ccc2c(c1)OCO2)C1CCN(c2cncnc2N2CCCCC2)CC1 | 0 | 0
Nc1cc(N)cc(Oc2cc(N)cc(N)c2)c1 | 95 | -
O=C(Nc1cccc(Cl)c1)c1cc(S(=O)(=O)NCCc2ccccc2)ccc1F | 51 | 0
Cc1nc2c(C(=O)NC3CC3)cnn2c(C)c1Cc1ccc(F)cc1 | 64 | 0
O=S(=O)(Nc1nccs1)c1ccc(N=Cc2cc(Cl)cc(Cl)c2O)cc1 | 0 | 0
Cc1ccc2[nH]cc(CCN3CC(C(=O)Nc4nc5c(C)cccc5s4)CC3=O)c2c1 (stereo not drawn) | 80.7 | 0
COc1cccc(/C=C2/SC(=Nc3ccccc3Cl)NC2=O)c1OC | 0 | 0
COc1cccc2sc(Nc3nc4ccc(S(C)(=O)=O)cc4s3)nc12 | 0 | 0
COc1ccc(C2=NOC(C(=O)Nc3cc(OC)c(OC)c(OC)c3)C2)cc1OC (stereo not drawn) | 0 | 0
COc1ccc(C(=O)N2CCN(c3ccc(OC)cc3)C(=O)C2C)cc1 (stereo not drawn) | 0 | 0
COc1ccc(Cl)cc1N(CC(=O)N(Cc1ccccc1)Cc1ccccc1)S(C)(=O)=O | 64.9 | 0
O=C(Nc1ccc(F)cc1F)N1CCC2(CC1)Nc1cc(F)ccc1-n1cccc12 | 0 | 0
Cc1csc(SCc2cc(=O)c(OC(=O)c3c(F)cccc3Cl)co2)n1 | 0 | 0
SMILES | mHTT CaM bind | Pf apPOL inh
COc1ccc(C2C(=O)N(C3CCC(C)CC3)CC(=O)N2Cc2ccccc2Cl)cc1OC (stereo not drawn) | 0 | 0
CCCCOc1ccc(C2=N/C(=C\c3cccs3)C(=O)O2)cc1 | 0 | 0
Nc1c(C(=O)Nc2nccs2)sc2nc3c(cc12)CCC3 | 0 | 0
CCn1c(C2CCN(Cc3sccc3C)C2)nc2cccnc21 (stereo not drawn) | 0 | 0
COc1ccc(CC(C)N2CCN(C)CC2)cc1OC (stereo not drawn) | 0 | 0
COc1cc(C=Nc2ccc(NC(C)=O)cc2)cc(OC)c1OC | 0 | 0
CC1(C)Oc2ccc([N+](=O)[O-])cc2O1 | 0 | -
CC(C)(C)c1cc(Cl)c(O)c(N=Cc2cc3c(cc2[N+](=O)[O-])OCO3)c1 | 85 | 0
O=C(c1cccc([N+](=O)[O-])c1)N1CCN(c2cccc(Cl)c2Cl)CC1 | 74 | 0
Cc1ccc(Cl)cc1N1C(=O)C2C(c3ccccc3)OC3(C(=O)c4ccccc4C3=O)C2C1=O (stereo not drawn) | 0 | 0
O=C(Nc1nc(-c2ccccn2)cs1)c1ccc(S(=O)(=O)N2CCOCC2)cc1 | 0 | 0
NC(=O)c1ccc(NC(=O)CN2CCN(C3c4ccccc4-c4ccccc43)CC2)cc1 | 59 | 0
CC(=O)N1CCN(c2nc3c(s2)CC(C(=O)NCc2c(C)nn(C)c2C)CC3)CC1 (stereo not drawn) | 0 | 0
COc1ccc(C=CC(=O)N2CCc3cc(OC)c(OC)cc3C2COc2ccc3c(C)cc(=O)oc3c2)cc1OC (stereo not drawn) | 69.2 | 0
CCCn1c(C(=O)N2CCOCC2)cc2sc(Br)cc21 | 0 | 0
CCC(=O)N1c2ccccc2NC2=C(C(=O)CC(C)(C)C2)C1CC1CC=C(C)C1(C)C (stereo not drawn) | 59.0 | 0
COc1cc(C(CCN2CCCC2)c2c(OC)cc(OC)c3c2OC(=O)CC3c2ccc(N(C)C)cc2)cc(OC)c1OC (stereo not drawn) | 75 | 0
CCCCC[C@@H](C)N1C[C@H](COCc2ccccc2)Oc2cc(N3CC[C@H](O)C3)ccc2S1(=O)=O | 77.7 | 0
Cn1cc(C2=CCN(C(=O)c3cccc(Cl)c3)CC2)c2cccnc21 | 0 | 0
Cc1ccc(N2CC(C(=O)NCc3ccccn3)CC2=O)cc1 (stereo not drawn) | 100 | 0
COc1ccc(OCCCC(=O)Nc2cc(C)c(Cl)cc2OC)cc1 | 0 | 0
CCOc1ccc(S(=O)(=O)Nc2cc(Cl)ccc2C)c2cccnc12 | 0 | 0
CCCS(=O)(=O)c1c(C)c(C)n(Cc2cccc(Cl)c2)c1N | - | 0
O=C1OC(c2cc([N+](=O)[O-])ccc2Cl)=N/C1=C\c1ccc(Cl)cc1 | 0 | 0
Cc1ccc(-n2c(O)cnc2Nc2nc(C)cc(C)n2)cc1 | 0 | 0

Screening data (PubChem)
